Assay [1] concerns the target Cellular tumor antigen p53 (Homo sapiens) (UniProt P04637). Briefly: Primary qHTS for small molecule compounds that upregulate eGFP-tagged delta133p53alpha (in N-terminal) cells. (AID 2060322). Further: nearly all actives have a fitted effect of over 75% in size. Further: potency means the concentration at half of the fitted maximal effect.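 On activation: series mostly up to about 56 µM; 0% = DMSO vehicle and 100% = reference activator.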 To be noted: NCI-H358 eGFP-delta133p53alpha fluorescence, 24 h; activation: hits give high values. A digest of the protocol: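 NCI-H358 cells pre-induced 24 h with 10 ng/ml doxycycline to express N-terminal eGFP-delta133p53alpha, then dosed 24 h at 37C without doxycycline; fixed, Hoechst-stained, GFP intensity by laser scanning cytometry, normalized to DMSO (0%) and 57.5 uM 5-azacytidine (100%).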
In general terms: qHTS replaces the single test concentration by a dilution series.

The target of assay [2] is Aldehyde dehydrogenase, mitochondrial (Homo sapiens) (UniProt P05091). Briefly: qHTS for Inhibitors of the Aldehyde Dehydrogenase Family (ALDH2) Primary screen (AID 2061308).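 Further: plate controls were vehicle for no effect and reference inhibitor for full effect; nearly all actives have a fitted effect of over 55% in size.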
The target in assay [3] is Retinaldehyde dehydrogenase 3 (Homo sapiens) (UniProt P47895). Briefly: qHTS for Inhibitors of the Aldehyde Dehydrogenase Family (ALDH1A3) Validation screen (AID 2061312). Further: on the % scale 0 is the no-effect control and ±100 the full control effect; nearly all actives have a fitted effect of over 45% in size.
Assay [4] shares this target. The experiment in a line: qHTS for Inhibitors of the Aldehyde Dehydrogenase Family (ALDH1A3) Primary screen (AID 2061315).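 Further: plate controls were DMSO vehicle for no effect and reference inhibitor for full effect.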
The nature of assay [5]: BET inhibitor-based combinations targeting novel dependencies in MECOM-rearranged (r) AML: SET-2 cell line (AID 2202231). Further: nearly all actives have a fitted effect of over 35% in size. Further: potency means the concentration at half of the fitted maximal effect.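 On viability: plate controls were DMSO treated cells for no effect and wells without cells for full effect.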 Particulars: SET-2 AML cells viability, CellTiter-Glo luminescence, 48 h; viability: hits give low values, concentration not given here. A digest of the protocol:
(§1)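 500 cells/well; 11-pt dose curve; 48 h, standard incubator; CellTiter-Glo luminescence after 15 min RT; DMSO/empty-well normalization; AUC plus Z-AUC (mean-centered within each line).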
In general terms: Cellular ATP, detected with luciferase, serves as a proxy for viable cell number.

Assay [6] in a line: BET inhibitor-based combinations targeting novel dependencies in MECOM-rearranged (r) AML: MV-4-11 cell line (AID 2202233). Further: nearly all actives have a fitted effect of over 45% in size. Further: potency means the concentration at half of the fitted maximal effect. The gist of the method: (§2)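 Cells were plated at 500 per well and exposed to each drug across an 11-point dose range for 48 hr at standard incubator conditions. Viability was read by CellTiter-Glo luminescence, and activity was expressed as AUC and per-cell-line Z-transformed AUC.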

A short description of assay [7]: BET inhibitor-based combinations targeting novel dependencies in MECOM-rearranged (r) AML: UCSD-AML1 cell line (AID 2202235). Further: nearly all actives have a fitted effect of over 40% in size. Further: potency means the concentration at half of the fitted maximal effect. A digest of the protocol:
as §2

Assay [8] can be described thus: BET inhibitor-based combinations targeting novel dependencies in MECOM-rearranged (r) AML: AML-191 cell line (AID 2202236; further: nearly all actives have a fitted effect of over 35% in size; further: potency means the concentration at half of the fitted maximal effect). The gist of the method: as §1
The nature of assay [9]: BET inhibitor-based combinations targeting novel dependencies in MECOM-rearranged (r) AML: AML-194 cell line (AID 2202237; further: nearly all actives have a fitted effect of over 40% in size; further: potency means the concentration at half of the fitted maximal effect). The gist of the method: as §1
A short description of assay [10]: BET inhibitor-based combinations targeting novel dependencies in MECOM-rearranged (r) AML: HNT-34 cell line (AID 2202234). Further: nearly all actives have a fitted effect of over 35% in size. Further: potency means the concentration at half of the fitted maximal effect. A digest of the protocol: as §2
Assay [11] can be described thus: BET inhibitor-based combinations targeting novel dependencies in MECOM-rearranged (r) AML: OCI-AML3 cell line (AID 2202232). Further: potency means the concentration at half of the fitted maximal effect; nearly all actives have a fitted effect of over 35% in size. To be noted: Potency: OCI-AML3 viability. A digest of the protocol:
as §1

SMILES strings stand for the structures. “And” between values parts separate entries of the source, which are not always exact repeats. Equal entries are not always repeated. Inconclusive results are not listed. A number with no mark means an inactive call. The source made the active and inactive calls. The call rests on the fitted dose curve; in most records, active means well fitted curve in the direction sought with a large enough effect; inconclusive means small, poorly fitted or top-dose-only effect, or another doubt; inactive means no such curve, though single readings can be large; an effect the other way counts as inactive or inconclusive.

Chain of Cellular tumor antigen p53 (Homo sapiens) (P04637 whole entry, looked up): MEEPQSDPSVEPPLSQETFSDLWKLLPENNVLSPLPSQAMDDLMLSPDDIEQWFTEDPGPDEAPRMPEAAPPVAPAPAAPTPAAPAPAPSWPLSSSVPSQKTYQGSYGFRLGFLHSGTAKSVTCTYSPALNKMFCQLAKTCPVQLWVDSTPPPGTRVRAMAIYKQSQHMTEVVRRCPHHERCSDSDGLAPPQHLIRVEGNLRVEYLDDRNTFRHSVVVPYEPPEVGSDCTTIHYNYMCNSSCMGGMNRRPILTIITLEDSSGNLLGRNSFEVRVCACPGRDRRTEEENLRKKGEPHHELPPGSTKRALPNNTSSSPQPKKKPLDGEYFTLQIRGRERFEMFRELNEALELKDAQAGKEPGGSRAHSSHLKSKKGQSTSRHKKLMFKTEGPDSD

The viability is a read-out of living cells in per cent, often relative to untreated cells. For the compound `O=C(c1ccc(NS(=O)(=O)c2cccc3cccnc23)cc1)N1CCN(CC2CC2)CC1`, the activation in assay [1] is -3.34%. The Potency result in assay [2], in [3], in [4], in assay [6], in [7] and in assay [8] was “inactive” each time. Also, the Potency entry in assay [9] was “inactive”. Further, in assay [5], the viability was 115%.

Regarding `C[C@H]1Oc2cc(cnc2N)-c2c(nn(C)c2C#N)CN(C)C(=O)c2ccc(F)cc21`, in [1], the activation was 1.43% and -2.96%. For the same compound, the Potency result in [2], in assay [3] and in assay [4] was “inactive” each time. The viability in [5] is 98.3%. Besides, the results for the Potency in assay [6] and in assay [8] were 18.6 µM (active) and 1.32 µM (active), respectively.

With `CC(=O)N1CCN(CCOc2ccc(C3CCN(C4=Nn5c(nnc5C(F)(F)F)CC4)CC3)cc2)CC1`, in [1], the activation is -2.39%. Also, the Potency entry in assay [2], in assay [3], in [4], in assay [10], in assay [7] and in [8] was “inactive” each time. Further, the Potency in [5] is 14.8 µM (active).

Regarding `C=Cc1cc(O)cc2nc(-c3ccc(O)c(F)c3)oc12`, in assay [1], the activation is -0.955%. For the same compound, the Potency entry in [2], in [3], in assay [4], in [10], in assay [7] and in assay [9] was “inactive” throughout. For the same compound, the viability in assay [5] was 113%.

Consider `CCN(c1cc(-c2ccc(CN3CCOCC3)cc2)cc(C(=O)NCc2c(C)cc(C)[nH]c2=O)c1C)C1CCOCC1`, for which the activation in [1] was -17.7%. The Potency result in assay [2], in [3], in assay [4], in assay [10], in assay [7] and in [8] was “inactive” throughout. Further, the Potency entry in assay [9] was “inactive”. For the same compound, the viability in assay [5] is 94.8%.

`CNC(=O)c1ccc(N2C(=S)N(c3cnc(C#N)c(C(F)(F)F)c3)C(=O)C23CCC3)cc1F`: in [1], the activation is -16.4% and 8.59%. Besides, the Potency result in assay [2], in assay [3], in [4], in assay [6], in assay [10] and in assay [7] was “inactive” each time. Besides, the Potency entry in assay [8] and in assay [9] was “inactive” in each case. In addition, in [5], the viability was 98%.

With `COc1cc2c(NC3CCN(CC4CCCCC4)CC3)nc(N3CCCN(C(C)C)CC3)nc2cc1OCCCN1CCCCC1`, the Potency in assay [1] was 43.2 µM (active); in assay [6], 6.61 µM (active); in assay [8], 9.34 µM (active); in [9], 16.6 µM (active). In addition, the Potency entry in assay [2], in assay [3] and in assay [4] was “inactive” in each case. Also, the viability in [5] was 104%.

Turning to `CS(=O)(=O)c1ccc(-c2nnc(/C=C/c3nnc(-c4ccc(C#N)cc4)o3)n2-c2ccccc2Cl)nc1`, in [1], the activation is -4.77%. The Potency entry in assay [2], in [3], in [4], in [10], in assay [7] and in [9] was “inactive” each time. Moreover, the viability in [5] was 111%. Besides, in assay [6], the Potency is 10.5 µM (active).

In the case of `O=C(O)Cn1nnc(-c2cc(N3CCC(Oc4cc(F)ccc4Br)CC3)no2)n1`, in assay [1], the activation was 22.3% and 6.21%. The Potency entry in [2], in [3], in [4], in [10] and in [9] was “inactive” in each case. The viability in [5] is 127%.

Take `CCNC(=O)CCC/C=C\C[C@@H]1[C@@H](/C=C/C(O)CCc2ccccc2)[C@@H](O)C[C@@H]1O` (stereo partly specified): the activation in assay [1] was -11.9%. Also, the Potency entry in assay [2], in assay [3], in [4], in [6], in assay [10] and in assay [7] was “inactive” each time. Besides, the Potency result in [8] and in assay [9] was “inactive” throughout. In addition, the viability in assay [5] is 121%.

Regarding `CC[C@H](CC#N)OC(=O)N[C@@H](C)c1cccc(NC(=O)Nc2ccc(-c3cnco3)c(OC)c2)c1`, the activation in assay [1] was 7.84% and -10.5%. For the same compound, the Potency entry in assay [2], in assay [3] and in assay [4] was “inactive” each time. Further, the Potency in assay [11] was 0.468 µM (active); in assay [6] it was 0.235 µM (active); in assay [10] it was 0.525 µM (active); in [7], 0.296 µM (active).

Regarding `CC(C)N(CCCNC(=O)Nc1ccc(C(C)(C)C)cc1)C[C@H]1O[C@@H](n2ccc3c(N)ncnc32)[C@H](O)[C@@H]1O`, in [1], the activation is -20% and -29.1%. The Potency result in assay [2], in [3], in assay [4], in [10], in assay [7] and in [8] was “inactive” each time. For the same compound, the viability in [5] is 93.2%.

On to `O=C(NC[C@H](O)CN1CCc2ccccc2C1)c1cc(NC2COC2)ncn1`, for which, in assay [1], the activation was 11.2% and -21.4%. For the same compound, the Potency entry in [2], in [3], in assay [4], in assay [10], in assay [7] and in [8] was “inactive” throughout. For the same compound, in assay [9], the Potency entry is “inactive”. In assay [5], the viability is 97%.

For the compound `CC(C)(C)OC(=O)N[C@H]1CCCCCC=C[C@@H]2C[C@@]2(C(=O)NS(=O)(=O)C2CC2)NC(=O)[C@@H]2C[C@@H](OC(=O)N3Cc4cccc(F)c4C3)CN2C1=O`, the activation in assay [1] is 5.4%. The Potency entry in [2], in assay [3], in assay [4], in assay [10], in [7] and in assay [8] was “inactive” in each case. For the same compound, the Potency entry in [9] was “inactive”. The viability in [5] is 102%.

On to `CCOCc1nc2c(N)nc3ccccc3c2n1CC(C)(C)O`, for which the activation in assay [1] is 4.77%. For the same compound, the Potency result in assay [2], in assay [3], in assay [4], in [6], in assay [10] and in assay [7] was “inactive” throughout. In addition, the Potency result in assay [8] and in assay [9] was “inactive” each time. Also, the viability in [5] is 108%.

Regarding `Cc1ccc2nc(NC(=O)CSc3nc4c(c(=O)n3-c3ccccc3)SCC4)sc2c1`, the activation in [1] was 24.2% and -14.8%. In addition, the Potency result in [2], in assay [3], in [4], in assay [10], in [7] and in assay [8] was “inactive” throughout. The Potency result in assay [9] is “inactive”. Further, in assay [5], the viability is 114%.

As for `CCCCOc1nc(N)c2c(n1)N(Cc1cccc(CN3CCCC3)c1)CC(=O)N2`, in assay [1], the activation was 5.73%. The Potency entry in assay [2], in [3], in assay [4], in assay [7], in [8] and in [9] was “inactive” each time. In assay [5], the viability was 111%.

The values are drawn from PubChem BioAssay (NCATS).
